# Source: the OligoGym collection
# Target: ST8SIA1
# Test: pooled miR-30 sensor sort-seq; sequence = guide strand
# Details: shRNA
# Note: reference of the scale not given here.
row,Sequence,sensor-assay potency score (higher = more potent)
1,TTGTCCACAAATGTCTTTCTGG,-0.546
2,TTAGCTGTCACTAACTGACTTT,0.0924
3,TGACAGTGTATAATAAACCCTC,-0.586
4,TTTGTTTCCTGAACGCTCTGGC,0.807
5,TTTGCTTCATCTATTTGACGGC,0.566
6,TAAGACGTTGTCATAGTAGTGG,0.604
7,TAGCTGTCACTAACTGACTTTT,-1.28
8,TTGATTGGCACCAACATCTGAC,-0.0698
9,TAAGTTGAATTGTCAATGGTGA,-0.263
10,TTGACAATCAGCAACACTTTTA,-1.09
11,TTTGATTGGCACCAACATCTGA,-0.123

# Target: ST8SIA4
# Test: as above
# Details: shRNA
row,Sequence,sensor-assay potency score (higher = more potent)
1,TTATGTAGCACATTTAATGTTT,-0.574
2,TACATGAGAAGACCTGTGCTGG,-0.695
3,ATTGTGACTGTCAATCTCCTTT,-0.228
4,TTGAAATTAATCATCTCTGTTT,0.14
5,TTAACTACAGAAAATATCGGTC,0.169
6,TCTTTTGATAGGAACTTTGTTG,-0.556
7,TTTGATAGGAACTTTGTTGGTC,0.701
8,TTTCCAACCTTCTACATTGTGC,-0.709
9,TTCTATTTGAATAACAAGGGGA,-0.346
10,TTTAACTACAGAAAATATCGGT,0.525
11,TTGACCACTGACACATCTCGTT,0.237

# Target: STAC
# Test: as above
# Details: shRNA
row,Sequence,sensor-assay potency score (higher = more potent)
1,TTGTCAGCACTTTTGCTCCGTA,-0.694
2,TTCCAAATCTTCATTCTCCTGT,0.665
3,TTGTAGTCTCTGAACAAAGTTG,-1.06
4,TTTATAGTCCTACTGCTGCTGC,-0.661
5,TATGTAAACACGCTGTTGCTGC,-0.123
6,TTTCATGTCTTCGCTGTTGGTT,0.0863
7,TTCTTCTTCAGAACTCACGCAG,0.0195
8,TTGCAGTTTCATGTCTTCGCTG,0.116
9,TTTGTTGTAGTCTCTGAACAAA,-1.36
10,TTGTACAAGGCAACATAGGTGT,-0.164
11,TACATTTCTTCTAAGATGCTGT,0.11
12,TCTTGAAAGAAAGTGATCGTTT,-0.172

# Target: STAP2
# Test: as above
# Details: shRNA
row,Sequence,sensor-assay potency score (higher = more potent)
1,TTCCACGTAGCCTAGCACCTTC,-0.0469
2,TAGCCTAGCACCTTCTCGTAGT,-0.174
3,TAGAGGAAGCCACATCTTGGTT,-1.31
4,TACCTTGAACTTGATCTCCTGA,0.355
